Mito fusion yeast = inhibitors of mitochondrial division or activators of mitochondrial fusion | S. cerevisiae fusion-defective mutant growth rescue, CellTiterGlo 48 h | Potency, µM (doses to about 46.1 µM), for the others: at the highest dose growth rescue (activation), usual class: activators | 0.23% of 320,000 active | AID 485298; note: % of control where 0% means no effect; nearly all actives have a fitted effect of over 45% in size
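Read-out: ATP-based luminescence (CellTiterGlo, 10 min ambient) reporting growth of fusion-defective ts yeast after 48 hours at 37C on glycerol/ethanol YPEG medium in the presence of compound.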
TDP-43 yeast inh = inhibitors of TDP-43 toxicity in yeast | AID 652104 | Potency, µM (series often up to 46.1 µM), for the others: at the highest dose growth rescue (activation), hits mostly activators | 1.8% of 410,000 active | TDP-43 expressing yeast growth rescue, BacTiter-Glo, 24 h; note: % of control where 0% means no effect; nearly all actives have a fitted effect of over 50% in size
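Readout is BacTiter-Glo luminescence of cell growth, so inhibitors register as activators. TDP-43-expressing yeast at OD600=0.02 in galactose medium, after raffinose pregrowth to mid-log, were incubated with compound for 24 hr at 30 deg C.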
Abeta yeast res = compounds reversing amyloid beta toxicity in yeast | yeast expressing A-beta42, growth rescue, OD600, 48 h; response scale: 0% DMSO, 100% iron-clioquinol control | Potency, µM (highest dose often 46.1 µM), most hits filed as activators | 0.063% of 410,000 active; note: nearly all actives have a fitted effect of over 55% in size
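Yeast A-beta toxicity model in growth medium with pinned compounds, 48 h at 30 C; growth read as absorbance at 600 nm. Normalized to FeCl3/clioquinol equimolar mix (positive) and DMSO (negative).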
FUS yeast rescue = rescues growth of FUS-expressing yeast; 0.24% of 390,000 active; Potency, µM (highest dose often 76.6 µM), most hits filed as activators; S. cerevisiae FUS-expressing, growth rescue, OD600, 24 h;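 note: plate controls were DMSO vehicle for no effect and reference control for full effect; nearly all actives have a fitted effect of over 55% in size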
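Restored growth of FUS-toxic S. cerevisiae, read as 600 nm absorbance after 24 h at 30C in galactose medium (starting OD 0.005). Controls CP55940 and DMSO.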
aSyn rescue = rescues yeast growth from alpha-synuclein toxicity; 0.14% of 370,000 active; Potency, µM (series often up to 46.1 µM), for inactives: at the top dose growth rescue (activation), actives largely listed as activators; Yeast expressing alpha-synuclein, growth rescue, BacTiter-Glo, 24 h; AID 652106; note: % of control where 0% means no effect; nearly all actives have a fitted effect of over 65% in size
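Screening used galactose-induced yeast with toxic alpha-synuclein levels, exposed to compound for 24 hr at 30 deg C. Cell growth, read with BacTiter-Glo luminescence, gave the measured signal.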
An asterisk follows results filed as active; i = inactive; u = inconclusive; x = no result shown; ! = repeats disagree; [ ] = remark or other dose. This is a sample that favours compounds with a hit; in the whole collection about 2.2% have one here. Calls come from the whole dose curve; as a rule, active = well fitted curve in the direction sought with a large enough effect; inconclusive = small, poorly fitted or top-dose-only effect, or another doubt; inactive = no such curve, though single readings can be large; an effect the other way counts as inactive or inconclusive. Potency is the fitted concentration of half-maximal effect.

SMILES | Mito fusion yeast | TDP-43 yeast inh | Abeta yeast res | FUS yeast rescue | aSyn rescue
COc1ccc(O)c(/C=N/Nc2nc(Nc3ccccc3)nc(-n3nc(C)cc3C)n2)c1 | -2.9% | 22.4µM* | u | i | 8.3%
Cc1onc(-c2c(Cl)cccc2Cl)c1C(O)c1ccc(F)cc1 (stereo unspecified) | 16.3% | u | i | i | u
Cc1ccc(CN(C#N)c2nc(C)cc(C)n2)cc1 | 1.9% | 35.5µM* | i | i | 5.7%
Cc1ccc(CNC(=O)C(=O)NCC(c2ccc3c(c2)OCO3)N2CCOCC2)cc1 (stereo unspecified) | x | u | i | i | x
CC(C)CCNC(=O)C1CCC(Cn2c(=O)c3sccc3n(CC(=O)NC(C)C)c2=O)CC1 (stereo unspecified) | x | -18.3% | i | i | x
COc1ccc(/C=C/C(=O)N2CCC(c3nc4ccccc4o3)CC2)cc1OC | x | 15.8µM* | i | u | x
Clc1nc2c(-c3ccccc3)nnn2c2ccccc12 | -10.9% | 6.31µM* | i | i | -16.2%
COc1ccc(-c2cc3ccc(O)cc3oc2=O)cc1 | u | 16.4% | x | i | -3.1%
COc1ccc([C@H]2CC(=O)C=C(c3cc(Cl)ccc3C)C2)cc1 | u | 20µM* | u | i | 14.0%
COc1ccc(OC)c(-c2csc(NC(=O)CN3C(=O)C4CCCCC4C3=O)n2)c1 (stereo unspecified) | -3.6% | 2.0% | i | u | 3.0%
CC(=O)Nc1ccc(C2=CC(=O)C[C@H](c3ccc(Cl)cc3)C2)cc1 | u | 35.5µM* | i | u | 1.6%
Cc1nc(Nc2ccccc2F)c2oc3ccccc3c2n1 | -8.6% | 2.51µM* | i | i | 0.3%
Cc1ccc(C)c(S(=O)(=O)N2CCCN(C)CC2)c1 | 1.4% | -24.3% | i | i | -1.0%
O=C(NCc1ccccc1)C1Cc2c(-c3ccc(Cl)cc3)ccnc2O1 (stereo unspecified) | x | 20µM* | i | i | u
Cc1cccc(NC(=O)c2nc(S(C)(=O)=O)ncc2Cl)c1 | x | 20µM* | i | i | x
COc1cccc(/C=c2/[nH]c(=O)/c(=C\c3cccc(OC)c3OC)[nH]c2=O)c1OC | x | x | x | x | 0.1%
Cc1ccc2nsnc2c1NS(=O)(=O)c1c(C)ccc2nsnc12 | 13.6% | 3.3% | i | i | 13.4%
Cc1cccc(-c2cc3nc(-c4ccccc4)cc(N4CCC5(CC4)OCCO5)n3n2)c1 | u | 35.5µM* | i[9.22 µM] | i | 2.8%
NC(=S)N/N=C/c1ccc(-n2nncc2-c2ccc(Cl)cc2)cc1 | 22.4µM* | -1.5% | i | i | -7.5%
Cc1cccc(C2=NN(c3ccccc3)[C@@H](C(=O)N3CCOC3=O)[C@@H]2c2ccc(F)cc2)c1 | x | 1.3% | i | 5.62µM* | 22.9%
CC(C)n1c(SCC(=O)Nc2ccc(F)cc2)nc2c(oc3ccccc32)c1=O | x | 20µM* | i | i | x
O=C(CSc1nc2c([nH]c3ccccc32)c(=O)n1-c1ccccc1)N1CCCCC1 | x | -0.2% | i | i | x
COc1ccc([C@H]2/C=C\CN(C(=O)c3ccc(C)cc3)[C@@H](C)C(=O)N2Cc2ccc(F)cc2)cc1 | x | 7.5% | i | i | 1.3%
COc1ccc2cc(CNc3ccc(OC)c(OC)c3)c(=O)n(CC(=O)Nc3ccc(C)cc3)c2c1 | x | 3.6% | i | i | 4.7%
O=C(NNc1nc2c(F)cccc2s1)C1COc2ccccc2O1 (stereo unspecified) | -0.2% | -12.5%[0.397 µM] | i | i | 1.6%
SMILES | Mito fusion yeast | TDP-43 yeast inh | Abeta yeast res | FUS yeast rescue | aSyn rescue
COc1ccc(N2COC3c4cccc5cccc(c45)C32)cc1 (stereo unspecified) | -0.2% | 11.2µM* | i | i | -5.9%
CC1CCCC(C)N1C(=O)CSc1nc2ccccc2s1 (stereo unspecified) | 3.9% | 7.94µM* | i | i | x
C=C(C)c1cccc(C(C)(C)NC(=O)Nc2ccc(C)cn2)c1 | u | 12.6µM* | i | x | -1.6%
CCN(CC)c1ccc(C(=C2C=CC(=[N+](CC)CC)C=C2)c2ccc(N(CC)CC)cc2)cc1 | x | -97.1% | i | 35.5µM* | -78.1%
O=C(OCC(=O)N1CCc2ccccc21)c1c2c(nc3ccccc13)CCCCC2 | u | 22.4µM* | i | x | -20.3%
O=C(COc1ccc(Cl)cc1Cl)NNC(=S)NC(=O)c1ccco1 | -13.1% | 17.8µM* | u | i | 10µM*
COc1ccc(Cc2c(C)nn(-c3nc(C)c(C(=O)Nc4cccc(C(C)=O)c4)s3)c2C)cc1 | x | -1.1% | i | i | x
O=[N+]([O-])c1cn(Cc2ccc(Cl)cc2)cn1 | 0.6% | 11.5% | u | i | 6.5%
Cc1cc(Nc2ncc(Cl)cc2Cl)n(-c2ccccn2)n1 | -6.6% | 0.0% | i | i | -11.5%
Cc1nc(N2CCN(C(=O)c3ccco3)CC2)c(C#N)c2c1CCCC2 | u | u | i | i | 7.3%
COc1ccc(N2CCN(C(=O)c3cc4c(-c5cccc(OC)c5)nn(C)c4s3)CC2)cc1 | -5.5% | 15.8µM* | i | u | 0.3%
O=[N+]([O-])c1cc(/C=N/N2CCOCC2)cs1 | 0.8% | u | i | i | 3.3%
CC(C)Cn1c(=O)c2ccccc2n2c(CCC(=O)Nc3cccc(Cl)c3)nnc12 | x | 15.9% | i | i | x
Cc1cccc(Cn2cc(C(=O)c3ccccc3)c(=O)c3cc4c(cc32)OCO4)c1 | x | 35.5µM* | i | i | x
O=c1c2ccccc2sn1-c1ccc(S(=O)(=O)N2CCOCC2)cc1 | x | x | x | x | -3.3%
Cc1cccc(C)c1NC(=O)CCCN1C(=O)C(c2ccccc2)Oc2cccnc21 (stereo unspecified) | 12.6µM* | 12.0% | i | i | -0.3%
O=C(COc1cccc2cccnc12)N/N=C/c1ccccc1O | -0.7% | 1.3% | i | i | 4.2%
O=C(Nc1nc(-c2ccccn2)cs1)C1COc2ccccc2O1 (stereo unspecified) | u | u | i | i | u
COc1ccc(CNc2cc(-c3ccc(OC)cc3)nc3nncn23)cc1 | x | 14.1µM* | i | i | x
N#CN=c1snc(-c2ccccc2)n1-c1ccc(Br)cc1 | x | x | x | x | -9.3%
COc1cccc(CNc2nccn(-c3cc(C)cc(C)c3)c2=O)c1 | x | 17.8µM* | i | i | x
Cc1cccc(OCC(=O)Nc2ccc(Cl)c(-c3nc4ccccc4[nH]3)c2)c1 | x | 35.5µM* | i | u | x
CC(=O)Nc1ccc(Nc2nc3ccccc3nc2NS(=O)(=O)c2ccccc2)cc1 | 1.8% | 20µM* | i | u | -12.5%
COc1ccc(/C(O)=C/C(=O)C(=O)NNC(=O)C(O)(c2ccccc2)c2ccccc2)cc1 | -0.7% | 2.0% | i | 28.2µM* | 7.5%
COc1cc(CNc2ncnc3c2ncn3[C@H]2CN(Cc3cccc(C(F)(F)F)c3)C[C@@H](COC(C)=O)O2)cc(OC)c1OC | x | 17.5% | i | 20µM* | 0.8%
COc1ccc2c(c1)c1c(c(=O)n(CCc3ccccc3)c(=O)n1Cc1ccc(Cl)cc1)n2C | x | 26.2% | i | i | x
Nc1cc2c(cc1[N+](=O)[O-])-c1ccccc1C2=NO | x | 3.55µM* | i | x | 9.2%
